Results taken from the supplement of paper PMC8699584.
Structures can show the parent of a compound that is named as a salt. ± gives the standard deviation of the averaged measurements.

Key:
Molm13 = experiment: cell viability relative to DMSO control (bortezomib = 0%); higher = less growth inhibition; conditions: 10 nM; 72 h
How it was run: (§1)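 FLT3-ITD+ acute myeloid leukemia cells were dispensed onto a library of 679 approved and investigational compounds in 384-well plates, at 1000 cells per well in 50 µL and a single 10 nM dose, for 72 h. The screen was run in duplicate. Cell viability was read by CellTiter-Glo luminescence on an EnVision reader. Values were converted to percentages by per-plate linear regression between DMSO-treated cells (100%) and positive-control-treated cells (0%).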

Mv4-11 = experiment: as above; conditions: 10 nM; 72 h
How it was run: as §1

Structure (SMILES) | cell viability (Molm13) | cell viability (Mv4-11)
C=CC(=O)Nc1cc(Nc2nccc(-c3c[nH]c4ccccc34)n2)c(OC)cc1N(C)CCN(C)C | 104 ± 7.9% | 121 ± 6.1%
O=C(Nc1ccc(CN2CCOCC2)cc1)c1ccc(-c2cccc(Cl)c2)o1 | 113 ± 2.9% | 120 ± 6%
CC#CC(=O)N1CCC[C@H]1c1nc(-c2ccc(C(=O)Nc3ccccn3)cc2)c2c(N)nccn12 [Acalabrutinib] | 111 ± 8.4% | 125.6 ± 1.1%
CNC(=O)c1c(C)oc2cc(Oc3ncnc4cc(OC)c(OC)cc34)ccc12 [Fruquintinib] | 103 ± 25% | 106 ± 2.8%
NC(=O)c1ccc(N(C(N)=O)c2c(F)cccc2F)nc1-c1ccc(F)cc1F | 93.7 ± 5.1% | 98.7 ± 8.1%
CCn1c(N)c(C(=O)NC)c(=O)c2ccc(C#CC(C)(O)COC)nc21 (centres undefined) | 110 ± 4.6% | 115 ± 8.3%
COc1ccc2cc1Oc1ccc(cc1)C[C@H]1c3cc(c(OC)cc3CCN1C)Oc1c(O)c(OC)cc3c1[C@H](C2)N(C)CC3 [(+)-Fangchinoline] | 116 ± 13% | 114 ± 1.3%
CCCS(=O)(=O)Nc1ccc(F)c(C(=O)c2c[nH]c3ncc(-c4ccc(Cl)cc4)cc23)c1F [Vemurafenib (PLX4032, RG7204)] | 101 ± 7% | 105 ± 1.1%
CCCCCN(CCCOC)C(=O)C(CCC(=O)O)NC(=O)c1ccc(Cl)c(Cl)c1 (centres undefined) [Loxiglumide] | 85.9 ± 4.4% | 108 ± 3.1%
O=C1Cc2c([nH]c3ccc(Br)cc23)-c2ccccc2N1 [KenPaullone] | 91.6 ± 2.8% | 95.2 ± 16%
CS(=O)(=O)c1ccc(-c2nc(-c3ccc(F)cc3)c(-c3ccncc3)[nH]2)cc1 | 108 ± 14% | 100.3 ± 0.91%
Cc1ccc([N+](=O)[O-])cc1S(=O)(=O)N(C)/N=C/c1cnc2ccc(Br)cn12 [PIK-75 (hydrochloride)] | 94.7 ± 11% | 92.2 ± 7.8%
